# Test results: PubChem BioAssay (NCI)
# The panel holds about 83,000 compounds, 20% with a hit somewhere; the sample as a whole holds those more often.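 Assay: single dose, 48 h. Readout: percent growth (0 = no net growth; negative = cell death). Active: <10.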 Unmarked numbers belong to inactive results. Active and inactive are the calls of the source.
# System: OVCAR-4 ovarian
# Assay: NCI-60 one-dose screen, 48 h (100 = growth as untreated, 0 = no growth, -100 = all killed)
# Conditions: 10 µM
row,Compound,growth
1,CCNc1cc2c(cc1Br)-c1ccccc1C2=O,92.5%
2,Cn1cc(-c2noc(-c3cn(C)c4ncccc34)n2)c2cc(Cl)ccc21,98.3%
3,N#Cc1ccc(-c2ccc(COc3ccc(CC4SC(=O)NC4=O)cc3)cc2)cc1 (centres undefined),40.8%
4,O=C(N[C@@H]1CCCc2ccccc21)[C@H](CCC(=O)N1CCN(C2CCCCC2)CC1)N1C(=O)[C@@H](N2C(=O)OC[C@@H]2c2ccccc2)[C@H]1/C=C/c1ccccc1,36.8%
5,CCOC(=O)/C(C#N)=C(\C)CCc1ccccc1,58.9%
6,COc1ccc(C(=O)CSc2nccc(Nc3ccc(C(=O)O)cc3)n2)cc1,108%
7,O=C(NCCCCCCCNC(=O)OCc1ccc2c(Cl)cc(Cl)c(O)c2n1)OCc1ccc2c(Cl)cc(Cl)c(O)c2n1,-71.9% (active)
8,CCN(CCO)CCC(=O)c1ccc([N+](=O)[O-])cc1,103%
9,CCOC(=O)COc1c(C)cc(SSc2cc(C)c(OCC(=O)OCC)c(C)c2)cc1C,93.1%
10,CC(C)C1=NOC(=O)C1=Cc1cn(-c2ccco2)nc1-c1ccccc1,94.6%
11,CCOC(=O)Nc1ccc2c(c1)/C(=N\NC(=S)NC)c1ccccc1-2,92.3%
12,COc1ccc(/C=C(/C(=O)c2ccc(Cl)cc2)C(=O)C(F)(F)F)cc1,96.3%
13,O=[N+]([O-])c1cccc(N=NNc2cccc([N+](=O)[O-])c2)c1,88.7%
14,COc1ccc2c(c1)c(-c1noc(-c3cn(C)c4ncc(F)cc34)n1)cn2C,18.4%
15,CCn1cc(-c2ccnc(NCCNS(=O)(=O)c3cccc4ccccc34)c2)c(-c2cccc(O)c2)n1,99.9%
16,Cc1ccc(-c2cc(O)c(-c3ccc(C)cc3C)cc2O)c(C)c1,41.2%
17,CCc1ccc(-c2ccc(COc3ccc(CC4SC(=O)NC4=O)cc3)cc2)cc1 (centres undefined),58.6%
18,CCCn1ccnc1C(O)c1ccc(OCc2ccccc2)c(OC)c1 (centres undefined),96.5%
19,O=C(Nc1cc(F)cc2cccnc12)c1cnc(N2CCNCC2)cn1,11.2%

row,Compound,growth
1,O=C(CCCSc1nc(-c2ccccc2)cc(-c2ccccc2)n1)NO,11.9%
2,O=C(CCN1CCCCC1)c1ccc(Cl)cc1,105%
3,O=C(NCCCNC(=O)OCc1ccc2c(Br)cc(Br)c(O)c2n1)OCc1ccc2c(Br)cc(Br)c(O)c2n1,-77.6% (active)
4,Cc1ccc(N)c(O)c1,84.2%
5,COc1cc2c(=O)[nH]c3cc([N+](=O)[O-])ccc3c2cc1[N+](=O)[O-],54.1%
6,C/C=C/C1OC23CCCCC2C(C#N)(C(=N)O3)C1(C#N)C#N (centres undefined),95%
7,Cc1ccc(S(=O)(=O)NCCCNc2nccc(-c3c(-c4cccc(F)c4)nc4occn34)n2)cc1,73.4%
8,COc1ccc2c(c1)C(C)Cc1c(ncnc1-n1cnc3ccccc31)N2C (centres undefined),70%
9,Clc1ccccc1/C=N\Nc1ccccn1,68%
10,CC(C)C1=NOC(=O)C1=Cc1cn(-c2ccccc2)nc1-c1cccc([N+](=O)[O-])c1,103%
11,CC(C)C1=NOC(=O)C1=Cc1cn(-c2cccnc2)nc1-c1ccccc1,103%
12,O=C1COCCN1c1ccc(NCc2cn(Cc3ccccc3)c3ccccc23)cc1,62.6%
13,COc1ccc(N(c2nc(-c3ccc([N+](=O)[O-])cc3)cs2)C(C)C)cc1,70%
14,OC(c1ccc(Cl)cc1)(c1ccc(Cl)cc1)C(O)(c1ccc(Cl)cc1)c1ccc(Cl)cc1,44.8%
15,O=C(NCc1ccc(Cn2c(=O)sn(-c3ccccc3)c2=O)cc1)OCc1ccc2c(Br)cc(Br)c(O)c2n1,-52.9% (active)
16,O=S(=O)(NCCNc1nccc(-c2c(-c3cccc(F)c3)nc3occn23)n1)c1ccc(C(F)(F)F)cc1,87.6%
17,O=C(Nc1ccc(Cl)c(C(F)(F)F)c1)Nc1ccc(-c2cccnc2)cc1N1CCC(CO)CC1,43.8%
18,O=C(CCNCc1ccccc1)c1ccccc1,119%

# System: SK-OV-3 ovarian
# Assay: as above
# Conditions: 10 µM unless noted
row,Compound,growth
1,CCNc1cc2c(cc1Br)-c1ccccc1C2=O,90.4%
2,Cn1cc(-c2noc(-c3cn(C)c4ncccc34)n2)c2cc(Cl)ccc21,89%
3,N#Cc1ccc(-c2ccc(COc3ccc(CC4SC(=O)NC4=O)cc3)cc2)cc1 (centres undefined),69.9%
4,O=C(N[C@@H]1CCCc2ccccc21)[C@H](CCC(=O)N1CCN(C2CCCCC2)CC1)N1C(=O)[C@@H](N2C(=O)OC[C@@H]2c2ccccc2)[C@H]1/C=C/c1ccccc1,70.6%
5,CCOC(=O)/C(C#N)=C(\C)CCc1ccccc1,125%
6,COc1ccc(C(=O)CSc2nccc(Nc3ccc(C(=O)O)cc3)n2)cc1,99.1%
7,O=C(NCCCCCCCNC(=O)OCc1ccc2c(Cl)cc(Cl)c(O)c2n1)OCc1ccc2c(Cl)cc(Cl)c(O)c2n1,35%
8,CCN(CCO)CCC(=O)c1ccc([N+](=O)[O-])cc1,107%
9,CCOC(=O)COc1c(C)cc(SSc2cc(C)c(OCC(=O)OCC)c(C)c2)cc1C,106%
10,CC(C)C1=NOC(=O)C1=Cc1cn(-c2ccco2)nc1-c1ccccc1,102%
11,CCOC(=O)Nc1ccc2c(c1)/C(=N\NC(=S)NC)c1ccccc1-2,112%
12,COc1ccc(/C=C(/C(=O)c2ccc(Cl)cc2)C(=O)C(F)(F)F)cc1,100%
13,O=[N+]([O-])c1cccc(N=NNc2cccc([N+](=O)[O-])c2)c1,104%
14,COc1ccc2c(c1)c(-c1noc(-c3cn(C)c4ncc(F)cc34)n1)cn2C,79.1%
15,CCn1cc(-c2ccnc(NCCNS(=O)(=O)c3cccc4ccccc34)c2)c(-c2cccc(O)c2)n1,106%
16,Cc1ccc(-c2cc(O)c(-c3ccc(C)cc3C)cc2O)c(C)c1,82.7%
17,CCc1ccc(-c2ccc(COc3ccc(CC4SC(=O)NC4=O)cc3)cc2)cc1 (centres undefined),84.9%
18,CCCn1ccnc1C(O)c1ccc(OCc2ccccc2)c(OC)c1 (centres undefined),87.7%
19,O=C(Nc1cc(F)cc2cccnc12)c1cnc(N2CCNCC2)cn1,100%

row,Compound,growth
1,O=C(CCCSc1nc(-c2ccccc2)cc(-c2ccccc2)n1)NO,-18.6% (active)
2,O=C(CCN1CCCCC1)c1ccc(Cl)cc1,103%
3,O=C(NCCCNC(=O)OCc1ccc2c(Br)cc(Br)c(O)c2n1)OCc1ccc2c(Br)cc(Br)c(O)c2n1,20.2%
4,Cc1ccc(N)c(O)c1,112%
5,COc1cc2c(=O)[nH]c3cc([N+](=O)[O-])ccc3c2cc1[N+](=O)[O-],77.4%
6,C/C=C/C1OC23CCCCC2C(C#N)(C(=N)O3)C1(C#N)C#N (centres undefined),103%
7,Cc1ccc(S(=O)(=O)NCCCNc2nccc(-c3c(-c4cccc(F)c4)nc4occn34)n2)cc1,68.3%
8,COc1ccc2c(c1)C(C)Cc1c(ncnc1-n1cnc3ccccc31)N2C (centres undefined),14.5%
9,Clc1ccccc1/C=N\Nc1ccccn1,84.1%
10,CC(C)C1=NOC(=O)C1=Cc1cn(-c2ccccc2)nc1-c1cccc([N+](=O)[O-])c1,117%
11,CC(C)C1=NOC(=O)C1=Cc1cn(-c2cccnc2)nc1-c1ccccc1,104%
12,O=C1COCCN1c1ccc(NCc2cn(Cc3ccccc3)c3ccccc23)cc1,34.3%
13,COc1ccc(N(c2nc(-c3ccc([N+](=O)[O-])cc3)cs2)C(C)C)cc1,81.7%
14,OC(c1ccc(Cl)cc1)(c1ccc(Cl)cc1)C(O)(c1ccc(Cl)cc1)c1ccc(Cl)cc1,35.9%
15,O=C(NCc1ccc(Cn2c(=O)sn(-c3ccccc3)c2=O)cc1)OCc1ccc2c(Br)cc(Br)c(O)c2n1,55.2%
16,O=S(=O)(NCCNc1nccc(-c2c(-c3cccc(F)c3)nc3occn23)n1)c1ccc(C(F)(F)F)cc1,79.5%
17,O=C(Nc1ccc(Cl)c(C(F)(F)F)c1)Nc1ccc(-c2cccnc2)cc1N1CCC(CO)CC1,32.6%
18,O=C(CCNCc1ccccc1)c1ccccc1,109%
